Screens (PubChem BioAssay)
Sampled rows, rich in hits. Any-hit rate of the full collection: about 4.4%.
TIM10 inh: growth inhibitors of TIM10 yeast strain; S. cerevisiae TIM10 strain growth, BacTiter-Glo luminescence, 24 h; inhibition, % at 10 µM; actives 1.4% (n = 330,000); AID 463195;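 active = inhibition of 40% or more at the single tested concentration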;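 also: wild-type TIM10 isogenic control strain grown at permissive 25 °C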
PfHsp90 yeast 2: reduces growth (ATP signal) of yeast expressing P. falciparum Hsp90. S. cerevisiae expressing PfHsp90, BacTiter-Glo ATP, 48 h; yeast lacking PDR1 and PDR3 efflux regulators. inhibition, % at 9.4 µM. actives 0.32% (n = 310,000);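 active = every replicate shows inhibition above about 80%, whatever the replicate mean, limit read from the data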;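 also: 0% = DMSO neutral controls and 100% = 20 µM radicicol positive controls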
SKKanGAS inh: SKKanGAS growth inhibition | actives 1.3% (n = 300,000) | AID 1662 | S. pyogenes SKKanGAS, kanamycin growth, BacTiter-Glo, 6 h | inhibition, % at 7.5 µM;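 active = mean replicate score, as percent of positive control median, at least 50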;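 also: strain carries kanamycin resistance gene driven by streptokinase promoter and grows in 40 µg/ml kanamycin; loss of luminescence reflects streptokinase promoter inhibition or plain growth inhibition; 0% = median of DMSO wells and 100% = positive control at its reference dose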
tim10-1 inh: growth inhibitors of tim10-1 mutant yeast | inhibition, % at 20 µM | AID 463190 | S. cerevisiae tim10-1 ts strain growth, BacTiter-Glo, 24 h | actives 2.2% (n = 330,000);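 active = inhibition of at least 40%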;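 also: mutant grown at 25 °C; 0% = DMSO wells with yeast and 100% = wells holding no yeast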
tim23-1 inh: tim23-1 yeast growth inhibition. actives 1.3% (n = 330,000). AID 463212. S. cerevisiae tim23-1 growth, BacTiter-Glo luminescence, 24 h. inhibition, % at 20 µM;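 active = growth inhibition of the mutant yeast at or above 50%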;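 also: temperature-sensitive mutant grown at 25 °C; plate controls were DMSO-treated mutant yeast for no effect and medium wells lacking yeast for full effect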
tim10 confirm: confirmation of TIM10 yeast growth inhibitors | shares compounds with TIM10 inh | S. cerevisiae tim10 strain growth, BacTiter-Glo luminescence, 24 h | inhibition, % at 10 µM | actives 63% (n = 4,600) | AID 463215;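 active = inhibition of yeast growth at or above a set limit in either of two replicates at 10 µM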;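 also: this counterscreen used the strain with wild-type TIM10; 0% = yeast with DMSO and 100% = medium wells lacking yeast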
tim23-1 conf: confirmation of tim23-1 mutant yeast growth inhibitors; inhibition, % at 20 µM; S. cerevisiae tim23-1 growth, BacTiter-Glo luminescence, 24 h; AID 463218; actives 83% (n = 4,400); shares compounds with tim23-1 inh;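 active = inhibition above about 39% in either of two replicate wells at 20 µM, limit read from the data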;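 also: temperature-sensitive tim23-1 mutant grown at 25 °C; 0% = DMSO wells with yeast and 100% = medium wells without yeast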
* = called active by the depositor; nt = no result shown; + = active, no number.

SMILES	TIM10 inh	PfHsp90 yeast 2	SKKanGAS inh	tim10-1 inh	tim23-1 inh	tim10 confirm	tim23-1 conf
NC(=O)c1nc(C(=O)N2CCN(c3ccccc3)CC2)c2ccccc2n1	2	4	nt	-12	-21	nt	nt
CCC(=O)Nc1cccc(NC(=S)NC(=O)c2ccc(Cl)cc2Cl)c1	10	3	-5	10	17	nt	nt
COc1cc(/C=N\NC(=O)CNC(=O)C2COc3ccccc3O2)ccc1O (stereo unspecified)	16	-17	0	18	11	nt	nt
COc1ccc(CC(=O)Nc2cc(S(=O)(=O)Nc3ccc(OC)cc3)ccc2OC)cc1	0	14	nt	16	6	nt	nt
COc1ccccc1C/C(N)=N/OC(=O)c1ccc2c(c1)OCO2	71*	-18	-9	24	72*	80*	77*
CNc1cc(C)nc(-n2nc(C)cc2C)n1	-1	-2	18	-1	31	nt	nt
Oc1c(Br)cc(Br)cc1C=Nc1ccc2c(c1)OCCO2	56*	22	6	25	84*	34*	92*
COc1ccccc1OCC(=O)NCC1CCCN(Cc2cnn(C)c2C)C1 (stereo unspecified)	-2	2	3	1	14	nt	nt
N#Cc1nc(-c2ccccc2F)oc1NCCc1ccccc1	66*	-35	6	36	57*	61*	78*
Cc1cc(-c2ccccc2)nc(N/N=C/c2ccc(O)cc2O)n1	57*	-5	4	35	64*	61*	70*
CC1=NN(c2ccc(C(=O)O)cc2)C(=O)/C1=C/c1ccc(-c2ccccc2F)o1	43*	1	-5	38	62*	23	39*
Cn1ncc2c(O/N=C(\N)c3ccc(C(C)(C)C)cc3)ncnc21	79*	-34	0	27	55*	84*	24
N#Cc1nc(NCC(F)F)nc(Nc2cc(F)cc(F)c2)n1	42*	2	nt	39	69*	50*	65*
CN(CC(=O)Nc1ccccc1C(=O)NC1CC1)Cc1ccco1	3	-14	nt	-1	-7	nt	nt
CCOC(=O)c1nnc(-c2ccc(C)cc2)nc1Oc1ccccc1Cl	17	nt	9	30	43	nt	nt
O=[N+]([O-])/C=C/c1c(OCc2ccccc2)ccc2ccccc12	73*	1	70*	34	61*	6	47*
CCCn1nnc(NC(=O)c2ccc(-c3cccc(Cl)c3)o2)n1	51*	-26	0	34	69*	32*	74*
O=C(c1cc2ccccc2oc1=O)N(Cc1ccco1)Cc1cccs1	2	nt	2	27	36	nt	nt
COc1ccccc1-c1cc(C(F)(F)F)nc(S(=O)(=O)CCCC(=O)NC(C)C)n1	42*	-18	7	38	32	-20	nt
CCN(CC)c1ccc(/C=N/NC(=O)c2c(Cl)cnn2C)c(O)c1	58*	20	11	36	67*	13	62*
c1ccc(-n2cnc3cc(NCc4ccco4)ccc32)cc1	53*	nt	-5	25	54*	39*	68*
Fc1ccc(-c2[nH]ncc2CN2CCN(c3ccc(F)cc3)CC2)cc1	-9	7	29	4	9	nt	nt
O=C(/C=C/c1ccccc1)Nc1ccc2c(c1)OCCO2	46*	-15	-12	29	54*	22	70*
CC(C)(C)C1CCC(C(=O)Nc2ccc(N3CCOCC3)cc2N2CCOCC2)CC1 (stereo unspecified)	28	-19	nt	32	31	nt	nt
CSc1cccc(N2CC(C(=O)N(Cc3nnc(-c4ccccc4Cl)o3)C3CC3)CC2=O)c1 (stereo unspecified)	3	21	12	32	23	nt	nt
SMILES	TIM10 inh	PfHsp90 yeast 2	SKKanGAS inh	tim10-1 inh	tim23-1 inh	tim10 confirm	tim23-1 conf
Cc1ccc(NC(=O)ON=C2CCCC2)cc1	54*	-7	-8	0	53*	68*	47*
Oc1ccc(Cl)cc1/C=C/c1ccc2cccc(O)c2n1	64*	105*	-39	35	58*	63*	16
CCOC(=O)C(c1ccccc1)C(Nc1ccc(F)cc1)c1ccccn1 (stereo unspecified)	1	1	-12	21	33	nt	nt
O=C1OC[C@H]2CCCN2C(=O)[C@@H](CC(=O)N(CCO)Cc2ccccc2)C/C=C\C[C@@H]1Cc1ccc(F)cc1	0	2	nt	13	6	nt	nt
Cc1ccc(NN2C(=O)C=C(c3ccc(Cl)cc3)C2=O)cc1	73*	120*	22	31	68*	59*	20
COc1ccc(C/C(N)=N/OC(=O)CCc2ccccc2)cc1	71*	-21	-6	23	72*	83*	78*
CCC(C)Nc1ccc(NC(C)CC)cc1 (stereo unspecified)	61*	+	nt	38	80*	69*	82*
C=CCNC(=O)/C(C#N)=C/c1cn(-c2ccccc2)nc1-c1ccc(OC)c([N+](=O)[O-])c1	nt	-9	6	nt	nt	nt	nt
CC(=O)Nc1cccc(Oc2ncnc3scc(-c4ccccc4)c23)c1	48*	4	1	25	43	15	nt
Cc1ccc(-c2nc3ccccc3[nH]2)s1	40*	26	13	0	51*	26	71*
O=C(/C=C/Sc1ccccc1)c1ccccc1	59*	-50	10	22	66*	65*	81*
CCCn1c(SCC(=O)Nc2ccccc2N2CCCCC2)nc2c1c(=O)n(C)c(=O)n2C	17	-5	2	28	17	nt	nt
CCCOc1ccc(CSc2nc3ccccc3[nH]2)cc1	47*	nt	7	23	64*	36*	49*
COC(=O)c1ccc(NC2=C(Cl)C(=O)OC2OC(=O)c2ccccc2)cc1 (stereo unspecified)	41*	-33	-10	36	50*	25	43*
CCCC(O)(c1ccc(Cl)cc1)C(CN1CCOCC1)c1ccccc1 (stereo unspecified)	9	5	-5	29	32	nt	nt
O=[N+]([O-])c1cc2oc3c(c2c(C=NCc2ccccc2)c1O)CCCC3	54*	-16	7	34	77*	0	2
Cc1ccc(S(=O)(=O)N(Cc2ccccc2)C(C)C)cc1	-8	9	22	1	7	nt	nt
COc1ccc(CCN(C)C(=O)CN2C(=O)NC3(CCCCC3C)C2=O)cc1OC (stereo unspecified)	-4	-33	-4	-4	-19	nt	nt
Cc1cccc(N2CCN(S(=O)(=O)c3ccc4c(c3)NC(=O)CS4)CC2)c1C	40*	-50	16	39	63*	36*	28
COc1cc(NC(=S)Nc2ccccn2)cc(OC)c1OC	9	-31	-11	33	0	nt	nt
Oc1ccc(C[C@H]2CNC(=S)N2CC2CCCN2C[C@H](Cc2ccc(O)cc2)N2C[C@H](Cc3ccccc3)N(CC3CCCCC3)C2=S)cc1 (stereo partly specified)	nt	-8	nt	nt	nt	nt	nt
